{"source": "PubChem BioAssay AID720621", "about": "(The Scripps Research Institute Molecular Screening Center, 2013)", "target": "Fibrinogen beta chain (Homo sapiens) (UniProt P02675)", "sequence (P02675 whole entry, looked up)": "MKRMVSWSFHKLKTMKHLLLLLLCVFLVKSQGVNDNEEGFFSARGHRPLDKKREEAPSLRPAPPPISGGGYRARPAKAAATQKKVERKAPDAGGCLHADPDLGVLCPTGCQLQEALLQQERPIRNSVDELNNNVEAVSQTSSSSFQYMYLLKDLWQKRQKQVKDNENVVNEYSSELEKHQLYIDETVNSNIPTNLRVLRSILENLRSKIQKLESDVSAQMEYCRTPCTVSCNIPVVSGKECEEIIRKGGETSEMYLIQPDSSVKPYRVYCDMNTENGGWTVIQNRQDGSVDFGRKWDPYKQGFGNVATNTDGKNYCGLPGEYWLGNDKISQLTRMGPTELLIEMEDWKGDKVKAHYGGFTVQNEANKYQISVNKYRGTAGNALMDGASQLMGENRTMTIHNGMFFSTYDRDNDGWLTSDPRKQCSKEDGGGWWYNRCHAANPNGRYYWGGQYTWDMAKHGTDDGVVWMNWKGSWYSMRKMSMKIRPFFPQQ", "assay": "DD(E) binders in alternate-peptide displacement assay, confirmation, counter-screen for fibrin DD(E)-Tn6 binding project, biochemical, fluorescence polarization, human fibrin (AID 720621);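 further: 0% = median of compound wells and 100% = wells with Aha-Tn7 blocking peptide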", "details": "TRITC-Tn6 fluorescence polarization displacement, at 8.3 µM, active compounds read high", "note": "Some of the results follow. Values without a mark were called inactive.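 How the source made its calls: active means inhibition above the mean of test compounds lying between the control limits plus 3 SD of those (cut at about 14% in these data); inactive means the rest.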", "data": [{"smiles": "COc1ccc2c(c1O)-c1cccc3c1[C@@H](C2)N(C)CC3", "values": [{"measurement": "inhibition", "value": -6.45, "unit": "%"}]}, {"smiles": "Cc1cc(N2CCNC[C@@H]2C)ccc1N1CC[C@H](O)C1", "values": [{"measurement": "inhibition", "value": 2.02, "unit": "%"}]}]}
